Hit rate of the full screen: of about 330,000 compounds, about 2,800 (0.85%) were called active.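 How the source made its calls: active means mean inhibition across replicates of 60% or more, whatever share of single replicates reaches that level; inconclusive means some that reach 60%, reason not given; inactive means mean inhibition across replicates below 60%.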 The sample as a whole holds a higher share of actives than the screen did.
Assay: MITF transcriptional activity suppression – cell-based, SK-MEL-5, single point, luciferase, primary screen (AID 488899)
Details: SK-MEL-5 TRPM1 promoter luciferase, 24 h; at 12.5 µM; hits give high values

inhibition, inactive:
O=C(COC(=O)c1cnccn1)Nc1ccc(Cl)cc1C(F)(F)F 8.53%
CCOc1ccc(N/C=C/C(=O)c2cc(OC)c(OC)c(OC)c2)cc1 4.18%
CCOC(=O)CCC(NC(=O)c1ccc(CNc2nc3cc(C(F)(F)F)ccc3nc2C(=O)OCC)cc1)C(=O)OCC (centres undefined) 3.92%
O=C(CC1Sc2ccccc2NC1=O)NNc1ccc(Cl)c(Cl)c1 (centres undefined) -0.562%
C=CC1=C(C(=O)O)N2C(=O)[C@@H](NC(=O)/C(=N\OCC(=O)O)c3csc(N)n3)[C@H]2SC1 -2.96%
O=C(NN=Cc1ccc([N+](=O)[O-])cc1)C1CC1 -20.4%
COc1ccc2[nH]c3c(c2c1)CCN1C(=O)C(CC(=O)NCCCN(C)C)C[C@H](C(=O)N2CCOCC2)[C@@]31CCC1CCCC1 (some centres undefined) -12.1%
O=C(c1ccc2nc(N3CCOCC3)sc2c1)N1CCN(c2ccc(Cl)cc2)CC1 4.87%
CCC1SC(CC)C(=O)N(CC(=O)NC2CCCCC2)C1=O (centres undefined) 13.1%
CCC(=O)Nc1nnc(S(=O)(=O)N2CCCc3ccccc32)s1 5.17%
O=C(NN=Cc1ccccc1)c1ccccc1 -52.5%
O=C(Nc1ccncc1)c1ccc(Cl)c([N+](=O)[O-])c1 -0.779%
C/C(CC(=O)NCc1ccc(Cl)cc1)=N\NC(=O)COc1ccc(C)cc1Br 40.1%
CCN(CC(=O)Nc1c(F)cccc1F)C(=O)Cc1cccs1 -11.1%
CCCCCn1c(=O)c(C(=O)OCC)c(Cl)c2ccccc21 6.88%
COCCn1c(=NC(=O)c2ccccc2[N+](=O)[O-])sc2cc(S(C)(=O)=O)ccc21 -52%
Cc1oc2c(C)c3oc(=O)c(CC(=O)N[C@@H](CC(C)C)C(=O)N[C@@H](Cc4ccccc4)C(=O)O)c(C)c3cc2c1C 9.54%
O=[N+]([O-])c1cc2ccccc2nc1-c1ccccc1 -2.83%
COc1ccc(NC(=O)N2CCCC2C(=O)NCc2ccccc2Cl)cc1 (centres undefined) 11.5%
CCOC(=O)c1c(C)nc(-c2ccccc2)nc1NC(=O)C(C)C -26.2%
Cc1ccc(NC(=O)CN2CCCCC2)c2c1CC(C)(C)O2 -7.61%
Cc1csc(NC(=O)c2ccc(C)s2)n1 -57.3%
Cc1cc(C(=O)CCl)c(C)n1CC1COc2ccccc2O1 (centres undefined) 51.2%
Cn1c(=O)c2c(n(Cc3ccccc3)c1=O)NC(=O)C2CC(=O)N1CCc2ccccc2C1 (centres undefined) -5.67%
O=c1[nH]c2cccnc2n(CCNc2ncc(C(F)(F)F)cc2Cl)c1=O -3.01%
COCC(=O)Nc1c(C(=O)N2CCCC2)oc2ccccc12 -5.06%
COc1ccc(C(=O)NCC(=O)N/N=C/c2ccc([N+](=O)[O-])o2)cc1OC 10.3%
CSCCC(NS(=O)(=O)c1ccc(C)cc1)C(=O)N(C)CC(=O)Nc1ccccc1Br (centres undefined) 11.6%
CC(=O)N1CC[n+]2c(-c3ccc([N+](=O)[O-])cc3)csc21 -4.65%
O=C(C[C@H]1C[C@H](C(=O)N2CCOCC2)[C@@]2(CCC3CCCC3)c3[nH]c4ccc(Cl)cc4c3CCN2C1=O)NCc1ccco1 21.2%
O=C(NNC(=O)C1CCCC1)c1ccc(F)cc1 3.41%
CC(=O)NC(Cc1ccc(F)c(F)c1)C(=O)NC1CCN(C(=O)c2ccc(C)cc2)CC1 (centres undefined) 7.52%
O=C1CC[C@@H]2CC3(C[C@@H]4CCN1[C@H]24)Nc1cc([N+](=O)[O-])ccc1NC3=NC1CCCCC1 (some centres undefined) -4.61%
CC(C)(C)OC(=O)NC(Cc1ccccc1)C(=O)NC(CSC1CCCCO1)C(=O)NN (centres undefined) -5.98%
Cc1cccc(NC(=O)c2nc[nH]c2C(=O)NCC(=O)OCc2ccccc2)c1 -4.1%
CN(C)CCn1c2c(c(SCC(=O)Nc3ccccc3C(F)(F)F)nc1=O)CCCC2 1.54%
Cc1cc(C(=O)N/N=C/c2cc([N+](=O)[O-])cc(C)c2O)n[nH]1 11.2%
Cc1c(NC(=O)CSc2cccc3cccnc23)c(=O)n(-c2ccccc2)n1C 35.6%
CCc1ccc2nc(N(CCCN(C)C)C(=O)c3ccc4c(c3)OCCO4)sc2c1 -67.8%
Cc1ccc(C(C[N+](=O)[O-])c2c(C)cc3ccccn23)cc1 (centres undefined) 40.1%
Nc1c(Cl)cc(S(N)(=O)=O)cc1S(N)(=O)=O -2.87%
Cc1[nH]c2c(C(=O)N3CCCC(CCC(=O)NCc4ccccc4F)C3)cccc2c1C (centres undefined) -16%
Cc1c(C)n(Cc2ccc(Cl)cc2)c2ccc(C(=O)NCCCN3CCOCC3)cc12 1.78%
Nc1nonc1-n1nnc(C(=O)N/N=C/c2cc(Br)ccc2O)c1CSC1=NCCS1 17.4%
S=C(NCCCc1ccccc1)Nc1ccc(Br)cc1 -6.26%
CCCN(CCC)S(=O)(=O)c1cc2c(cc1Br)CCN2C(=O)CC 0.177%
COc1cc(OC)cc(C(=O)N[C@H](C(=O)NNC(=O)c2ccc(Br)cc2)C(C)C)c1 13.3%
Cc1nc(N)nc(Cl)c1CCC1OCCO1 -7.11%

inhibition, active:
CN1CCN(CCCNC(=O)c2ccc(/C=C3\Oc4ccccc4N(Cc4ccc(Cl)cc4)C3=O)cc2)CC1 96.1%
CN(O)C(=S)c1ccccc1 82%
CCCCNC(=O)C(C)N(CCN(C)C)C(=O)CCCCCN1C(=O)NC(c2ccc(Cl)cc2)C(C(=O)OCc2ccccc2)=C1C (centres undefined) 94.5%
O=C(CCl)N(Cc1cccc([N+](=O)[O-])c1)c1cccc(Cl)c1 66.2%
CCOc1cc(N2CCOCC2)c(OCC)cc1NC(=O)COc1cccc2cccnc12 83.8%
C=CCOc1ccc(/C=C2\SC(=S)N(CCC(=O)O)C2=O)cc1 78.2%
CCN(CC)CCCC(C)n1c2nc(=O)[nH]c(=O)c-2nc2cc(Cl)ccc21 (centres undefined) 83.3%
Cc1cccc(-n2ncc(Cl)c(Cl)c2=O)c1 72.1%
COc1cccc2c1C(=O)c1c(O)c3c(c(O)c1C2=O)CC(O)(C(C)=NNC(=O)c1ccc(Cl)c(Cl)c1)CC3OC1CC(N)C(O)C(C)O1 (centres undefined) 82.2%
COc1cc(SC)ccc1C(=O)Nc1nc(C)cs1 88.5%
NC(N)=Nc1nc(-c2ccccc2)c2cc(Cl)ccc2n1 85.2%

— PubChem BioAssay AID488899 (Broad Institute, 2010)
